An excerpt weighted towards active compounds, which were near 7.7% of everything screened.
Giardia FBPA inh-1 – qHTS Assay for Inhibitors of Fructose-1,6-bisphosphate Aldolase from Giardia Lamblia | A8B2U2 | purified Giardia FBPA | Potency, µM (top dose mostly 59.6 µM), without a hit: top-dose activity, negative = inhibition, most hits filed as inhibitors | hit rate 0.71% among 290,000 | AID 2451, 2010; further: potency means the concentration at half of the fitted maximal effect; nearly all actives have a fitted effect of over 55% in size
Target sequence (A8B2U2 whole entry, looked up): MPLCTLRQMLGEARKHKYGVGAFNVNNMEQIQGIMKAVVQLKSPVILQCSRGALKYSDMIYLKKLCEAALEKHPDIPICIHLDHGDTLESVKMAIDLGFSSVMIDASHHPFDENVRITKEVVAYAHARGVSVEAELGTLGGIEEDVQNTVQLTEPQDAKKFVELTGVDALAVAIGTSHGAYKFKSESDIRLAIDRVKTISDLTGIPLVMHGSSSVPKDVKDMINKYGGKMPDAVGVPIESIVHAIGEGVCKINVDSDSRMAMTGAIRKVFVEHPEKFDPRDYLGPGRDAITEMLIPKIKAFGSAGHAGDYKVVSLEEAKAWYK
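40 nM FBPA preincubated 10 min at RT with compound (up to 57.5 uM final), then substrate plus GAPDH/TPI/NAD/arsenate coupling and diaphorase/resazurin added. Fluorescence read after 20 min at RT, 525/598 nm.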
FMDV antiviral – High Throughput Screening for Foot and Mouth Disease Virus Antivirals; FMDV antiviral cell-based qHTS; Potency, µM (doses to about 57.9 µM), inactives show top-dose activity change, negative = inhibition, usual class: inhibitors; hit rate 1.2% among 410,000; AID 1159524, 2015; calls by dose curve; tested in HEK293T cells; further: read-out not given here; potency means the concentration at half of the fitted maximal effect; nearly all actives have a fitted effect of over 45% in size
HCMV antiviral – qHTS Assay for inhibitors of the human cytomegalovirus (HCMV); AID 1259415, 2018; HFF cells, HCMV-luciferase reporter, 72 h; hits give low values; hit rate 4.5% among 410,000; activity change, negative = inhibition, % at 57.5 µM; in the data active means activity change below about -60%; inconclusive means no clear call, values can overlap the other calls; inactive means above about -39%
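Inhibition of viral replication was scored as loss of reporter luminescence in HFFs infected with HCMV-luciferase (MOI 1 PFU/cell) for 72 h; compounds tested at 2 doses, normalized to buffer and Salinomycin controls.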
RE007 growth inh – qHTS Assay for Inhibitors of the HIV-1 protein Vpr; S. pombe RE007 Vpr strain, BacTiter-Glo ATP luminescence, 24 h; Potency, µM (highest dose often 92.2 µM), without a hit: at the top dose activity change, negative = less growth, hits mostly inhibitors; hit rate 0.21% among 360,000; AID 651644, 2012; active means well fitted falling curve with a large enough effect; inconclusive means small, poorly fitted or top-dose-only effect; inactive means no such curve, though single readings can be large or run the other way; further: potency means the concentration at half of the fitted maximal effect; nearly all actives have a fitted effect of over 50% in size
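Fission yeast RE007 carrying one integrated HIV-1 vpr copy, seeded at OD 0.01 in PMG+AL medium with 23 nL pinned compound. Grown 24 h at 30 degrees; viability read by BacTiter-Glo luminescence after 5 min.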
Sm TGR inh – qHTS Assay for the Inhibitors of Schistosoma Mansoni Peroxiredoxins. hit rate 3% among 360,000. Potency, µM (doses to about 114 µM), inactives show at the highest dose activity change, negative = inhibition, usual class: inhibitors. purified TGR, DTNB reduction, TNB absorbance 405 nm; further: potency means the concentration at half of the fitted maximal effect; nearly all actives have a fitted effect of over 60% in size
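First, TGR (20 nM dispensed) and NADPH were mixed with compound. Second, a 15 min room-temperature incubation followed. Third, further NADPH and then DTNB were added to start the reaction. Finally, TNB absorbance was monitored kinetically.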
Tb PYK inh – qHTS of Trypanosoma Brucei Inhibitors; pyruvate kinase (Trypanosoma brucei), Q57TT1; TbPYK enzyme, Kinase-Glo Plus ATP luminescence, 45 min; Potency, µM (titrated, usually from 76.8 µM), inactives show top-dose activity, negative = inhibition, most hits filed as inhibitors; hit rate 0.12% among 410,000; AID 624173, 2012; further: potency means the concentration at half of the fitted maximal effect; nearly all actives have a fitted effect of over 50% in size
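T. brucei PYK with substrate was exposed to pin-transferred compounds across a concentration series, then started with 130 uM ADP (final). After 45 min at room temperature, Kinase-Glo Plus luminescence was read, normalized and curve-fitted.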
Giardia growth – qHTS Assay for Inhibitors of Fructose-1,6-bisphosphate Aldolase from Giardia Lamblia: Giardia lamblia growth inhibition; shares compounds with Giardia FBPA inh-1; Giardia lamblia trophozoite growth inhibition; Potency, µM (top dose mostly 57.5 µM), for inactives: top-dose activity change, negative = inhibition, usual class: inhibitors; hit rate 5% among 1,500; AID 2785, 2010;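 further: potency means the concentration at half of the fitted maximal effect; trophozoites exposed to compound for 48 h at 37 °C; nearly all actives have a fitted effect of over 70% in size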
Mammal cell tox – qHTS Assay for Inhibitors of Fructose-1,6-bisphosphate Aldolase from Giardia Lamblia: Mammalian cellular toxicity. AID 2786, 2010. mammalian cell viability counter-screen, qHTS. hit rate 4% among 1,500. shares compounds with Giardia FBPA inh-1. Potency, µM (doses to about 57.5 µM), for the others: at the top dose viability change, negative = toxicity, actives largely listed as inhibitors;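 further: Chinese hamster ovary cells used as mammalian cytotoxicity surrogate; viability measured as cellular ATP by luminescence; potency means the concentration at half of the fitted maximal effect; compound exposure lasted 48 h before reading; nearly all actives have a fitted effect of over 60% in size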
Giardia FBPA inh-2 – qHTS Assay for Inhibitors of Fructose-1,6-bisphosphate Aldolase from Giardia Lamblia: Primary screen confirmation. shares compounds with Giardia FBPA inh-1. purified Giardia aldolase enzyme activity, qHTS. Potency, µM (highest dose often 57.5 µM), without a hit: at the top dose activity change, negative = inhibition, most hits filed as inhibitors. hit rate 5% among 1,500. AID 2787, 2010; further: potency means the concentration at half of the fitted maximal effect; nearly all actives have a fitted effect of over 45% in size
Rabbit FBPA inh – qHTS Assay for Inhibitors of Fructose-1,6-bisphosphate Aldolase from Giardia Lamblia: Rabbit FBPA Selectivity. Potency, µM (doses to about 57.5 µM), inactives show top-dose activity, negative = inhibition, most hits filed as inhibitors. shares compounds with Giardia FBPA inh-1. Rabbit muscle FBPA enzyme inhibition, selectivity counter-screen. hit rate 4% among 1,500; further: potency means the concentration at half of the fitted maximal effect; nearly all actives have a fitted effect of over 60% in size
Target sequence (P00883 whole entry, looked up): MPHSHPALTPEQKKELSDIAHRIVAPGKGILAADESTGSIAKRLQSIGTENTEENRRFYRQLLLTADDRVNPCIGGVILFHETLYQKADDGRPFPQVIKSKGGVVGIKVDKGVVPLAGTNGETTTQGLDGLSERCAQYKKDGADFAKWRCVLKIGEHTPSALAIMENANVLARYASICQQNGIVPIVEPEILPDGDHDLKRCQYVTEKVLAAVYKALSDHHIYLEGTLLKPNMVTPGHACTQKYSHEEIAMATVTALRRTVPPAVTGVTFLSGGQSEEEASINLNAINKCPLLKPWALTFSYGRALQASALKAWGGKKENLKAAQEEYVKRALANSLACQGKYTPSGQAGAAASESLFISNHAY
GAPDH counter – qHTS Assay for Inhibitors of Fructose-1,6-bisphosphate Aldolase from Giardia Lamblia: Coupling assay counterscreen confirmation; shares compounds with Giardia FBPA inh-1; GAPDH coupling enzyme counterscreen, biochemical, qHTS; Potency, µM (doses to about 57.5 µM), without a hit: at the top dose activity change, negative = inhibition, usual class: inhibitors; hit rate 6% among 1,500; AID 2795, 2010; further: potency means the concentration at half of the fitted maximal effect; nearly all actives have a fitted effect of over 55% in size
Active calls of the source: *; ? = inconclusive; . = no result shown; [ ] = dose if it differs, or a comment. Unless noted, the call rests on the fitted dose curve; in most records, active means well fitted curve in the direction sought with a large enough effect; inconclusive means small, poorly fitted or top-dose-only effect, or another doubt; inactive means no such curve, though single readings can be large; an effect the other way counts as inactive or inconclusive. On the % scale 0 is the no-effect control and ±100 the full control effect.

SMILES	Giardia FBPA inh-1	FMDV antiviral	HCMV antiviral	RE007 growth inh	Sm TGR inh	Tb PYK inh	Giardia growth	Mammal cell tox	Giardia FBPA inh-2	Rabbit FBPA inh	GAPDH counter
COc1ccccc1N1CCN(C(C)C(=O)N2CC(C)OC(C)C2)CC1 (stereo not given)	5.6µM*	-10%	23	10%	-2%	-1%	9%[10.4 µM]	4%	-5%	-8%	5%
C=CCN(CC#CCOc1ccccc1OC)CC=C	20µM*	.	.	.	-2%	.	0%[10.4 µM]	8%	5%	15%	1%
O=[N+]([O-])c1ccc(C=Nc2ccccc2)cc1	.	-13%	7	6%[18.4 µM]	.	-4%	.	.	.	.	.
CCO[C@@H]1OC(C(=O)NCc2ccccc2)=C[C@H](c2ccc3c(c2)OCO3)[C@H]1CCCO	-1%	3%	-9	2%	-1%	4%	.	.	.	.	.
CCc1nnc(N/N=C/c2ccccc2Cl)n1N	18µM*	.	-3	-6%	14%	-7%	?	3%	-26%	-15%	-19%
O=C(NN1C(=O)CSC1=S)c1cccnc1	16µM*	-8%	9	2%	7%	-6%	10%	-1%	1%	3%	11%
O=C1/C(=C\c2ccc(O)c(O)c2)SC(=S)N1Cc1ccccc1	?	-20%	?	?	-27%	-19%	.	.	.	.	.
CCOc1cc(C=O)cc(N=Nc2cccc([N+](=O)[O-])c2)c1O	13µM*	-13%	34	-19%	?	-4%	?	1%	-19%	-11%	-1%
Cc1nnc(SCC2=C(C(=O)O)N3C(=O)C(NC(=O)C(C)n4nc(C(F)(F)F)cc4C)C3SC2)s1 (stereo not given)	6.3µM*	-11%	-29	2%	7.1µM*	-5%	-11%	-6%	2%	2%	14%
CN(C)C(=S)NC(=O)c1cccc(Cl)c1	16µM*	5%	19	5%	17%	-24%	7.1µM*	15%	-5%	10%	-6%
NC(=S)Nc1cccc2cnccc12	-30%	-24%	-6	-8%	9%	-6%	.	.	.	.	.
CC1(C)C2CC=C(/C=N/NC(=S)Nc3cccnc3)C1C2 (stereo not given)	-24%	-17%	8	13%	2%	6%	.	.	.	.	.
CCOC(=O)c1cccc(NC(=O)CCc2c(C)nn(-c3ccc(N4CCOCC4)nn3)c2C)c1	.	3%	27	.	-9%	-2%	.	.	.	.	.
CNC(=O)Oc1ccc2c(c1)[C@@]1(C)CCN(C)[C@@H]1N2C	?	-7%	.	.	.	.	.	.	.	.	.
COC(=O)/C=C1\S/C(=N\N=C\CC(=O)OC)NC1=O	16µM*	-12%	25	-7%	-8%	-8%	19%	14%	-6%	3%	-11%
Cc1ccc2oc3c(c(=O)c2c1)C1(C(=O)N(C)c2ccccc21)N(CCCO)C3=O (stereo not given)	.	-2%	2	.	-4%	-9%	.	.	.	.	.
CC(=O)NC1C(=O)SC1(C)C (stereo not given)	16µM*	.	.	.	-2%	.	-10%	-5%	-22%	-4%	-3%
COC(=O)CC1C(=O)NCCN1C(=S)NC(=O)c1ccccc1[N+](=O)[O-] (stereo not given)	7.1µM*	-14%	1	-3%	0%	-8%	-36%	-12%	2%	2%	13%
OCc1cnc(SCc2ccccc2F)n1Cc1ccc(F)cc1	.	17%	-35	.	-9%	-16%	.	.	.	.	.
Cc1ccccc1C(=O)NN1C(=O)CSC1=S	-22%	-15%	77	-10%	1%	-4%	.	.	.	.	.
Fc1cccc(-c2csc(-c3ccno3)n2)c1	-1%	37%	-6	-21%	6%	-14%	.	.	.	.	.
S=c1[nH]nc(-c2ccco2)n1/N=C/c1ccccn1	?	.	.	.	-2%	.	.	.	.	.	.
O=C(NCCN1Cc2ccccc2OC(c2ccccc2F)C1)c1cncs1 (stereo not given)	.	-4%	.	.	.	.	.	.	.	.	.
CCn1ncc(-c2ccnc3cc(C(=O)O)nn23)c1C	16µM*	-6%	-4	-23%	8%	2%	23%	25%	-2%	-4%	-2%
Nc1cccc(S(=O)(=O)N2CCCN(S(=O)(=O)c3ccc4c(c3)OCCO4)CC2)c1	.	.	.	.	.	0%	.	.	.	.	.
SMILES	Giardia FBPA inh-1	FMDV antiviral	HCMV antiviral	RE007 growth inh	Sm TGR inh	Tb PYK inh	Giardia growth	Mammal cell tox	Giardia FBPA inh-2	Rabbit FBPA inh	GAPDH counter
Nc1nc(-c2cccc(F)c2)cs1	11µM*	25%	3	?	?	-23%	20%[10.4 µM]	-5%	5%	5%	13%
O=C(NNC(=O)C12CC3CC(CC(C3)C1)C2)c1cnccn1	5%	-13%	?	?	5%	-9%	.	.	.	.	.
c1ccc2[nH]c(SN3CCOCC3)nc2c1	3.5µM*	.	.	.	?	.	?	-4%	3%	-21%	?
Cn1c2ccccc2c2cc(/C=N/NC(=O)c3cc(O)ccc3O)ccc21	25µM*	20µM*	16	-13%	?	-13%	-10%	1%	?	-7%	-29%
CCCCNc1ccc2c(c1)OC[C@H](CC(C)C)NS2(=O)=O	.	.	-27	.	.	.	.	.	.	.	.
CC(C)(C)N(CC#CCC(O)(c1ccccc1)c1ccccc1)CCO	20µM*	-5%	4	18%	-35%	-6%	-6%	-3%	-2%	12%	9%
